From PubChem BioAssay

tested on: Neuregulin-1 EGF-like domain; test: binders of neuregulin-1 EGF-like domain, primary screen, biochemical, small-molecule microarray, 635 nm fluorescence (AID 1081); settings: small-molecule microarray binding, higher = more signal;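 note: binding of the protein to compounds printed on small-molecule microarray slides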

Compound | composite z-score
CC(C)(C)OC(=O)CC[C@@]1(C(=O)N2CCCCC2)N=C(c2ccc(OCCCO)cc2)O[C@@H]1c1ccccc1CN=[N+]=[N-] | 1.22
CC(C)C(CO)N1C(=O)[C@@H]2[C@H]3C(=O)OCC=C[C@H]3OC23C=CCN(CCN2CCOCC2)C(=O)[C@@H]13 (stereo partly specified) | -0.428
CN1C(=O)C2C=CC(C(O)c3cccc4ccccc34)N(NC(=O)OC(C)(C)C)C2C1=O (stereo unspecified) | 1.15
COCCOC(=O)N1C(=O)[C@@]2(c3cc(C#Cc4ccc(OC)cc4)ccc31)[C@H](C(=O)N1CCc3cc(OC)c(OC)cc3C1)[C@H]1C(=O)O[C@H](c3ccccc3)[C@H](c3ccccc3)N1[C@@H]2c1ccc(OCCO)cc1 | 1.16
CCOC(=O)C1=CC[C@@H](c2ccccc2)N(S(=O)(=O)c2ccc(C)cc2)[C@H]1C=C(C)C | 0.957
C[N+](C)(C)CCCC[C@@H]1NC(=O)[C@H]2C[C@@H](C(=O)NCCCCCCN)[C@@H](c3cccc(OCCO)c3)N2C1=O | 1.49
COC(=O)C(CC#Cc1ccc2c(c1)[C@]1(C(=O)N2)[C@H](c2ccc(O)cc2)N2[C@H](c3ccccc3)[C@H](c3ccccc3)OC(=O)[C@H]2[C@@H]1C(N)=O)C(=O)OC | -0.777
CCOc1cc(C(O)C2C=CC3C(=O)NC(=O)C3N2Nc2ccccn2)ccc1O (stereo unspecified) | 0.117
C[N+](C)(C)CCCCCCNC(=O)[C@@H]1C[C@@H]2C(=O)NCC(=O)N2[C@@H]1c1cccc(OCCO)c1 | 1.22
O=C1c2ccccc2C(=O)C2CC([C@H]3Oc4ccccc4S(=O)(=O)N4CCC[C@@H]34)=CCC12 (stereo partly specified) | 0.449
CCCc1cc2c(n1Cc1ccc(OC)cc1)C(C)C1CN(C(=O)c3ccccc3)C(C)(C(=O)OC)C21 (stereo unspecified) | 1.2
CC(=O)NCCCC[C@@H]1NC(=O)[C@@H]2C[C@H](C(=O)NCCCC[N+](C)(C)C)[C@H](c3cccc(OCCO)c3)N2C1=O | 1.13
[N-]=[N+]=Nc1ccccc1[C@@H]1OC(c2ccc(OCCCO)cc2)=N[C@]1(CCS(=O)(=O)c1ccccc1)C(=O)NCc1ccccc1 | 1.1
CN(C)CCCC[C@@H]1NC(=O)[C@H]2C[C@@H](C(=O)NCCCCCCNC(=O)CS)[C@@H](c3ccc(O)cc3)N2C1=O | 1.11
COC(=O)[C@@]1(Cc2ccc(OC)cc2)[C@H]2c3cc(C(=O)N4CCCC4)n(Cc4ccc(C)o4)c3C[C@H]2CN1C(=O)c1ccccc1 | 0.266
O=C1N(Cc2ccccc2)c2ccccc2[C@H]2OC(c3ccc(OCCCO)cc3)=N[C@@]12CCS(=O)(=O)c1ccccc1 | 1.28
COCCCNC(=O)[C@]1(Cc2ccccc2)N=C(c2ccc(OCCCO)cc2)O[C@@H]1c1ccccc1N=[N+]=[N-] | 1.2
CCCCC(=C=CC[C@H](O)c1cccc(OCCO)c1)C[C@H](O)COCc1ccccc1 | 0.794
COC(=O)c1ccc(OC)c(/C=C\CC(CCc2ccccc2)OC(=O)c2ccncc2)c1 (stereo unspecified) | 0.0883
COc1ccc([Si](C)(C)[C@H]2[C@H](CC(=O)N3CCC[C@H]3CO)O[C@@]3(C(=O)N(Cc4ccc(N5C(=O)c6cccc7cccc5c67)cc4)c4ccccc43)[C@@H]2C)cc1 | 0.804
COc1cc(NN2C(C(O)c3ccc(I)cc3)C=CC3C(=O)N(C)C(=O)C32)cc(OC)c1OC (stereo unspecified) | 1.14
C=CCC(OC(C)=O)[C@@H]1[C@@H](N(Cc2ccc(-c3ccccc3)cc2)C(=O)c2cccc3ccccc23)c2cc(OCCCO)ccc2N1C(=O)c1ccc2ccccc2n1 (stereo partly specified) | -0.669
C=CCC(OC(C)=O)[C@@H]1[C@@H](N(Cc2cccc3ccccc23)C(=O)Cc2ccc(F)cc2)c2cc(OCCCO)ccc2N1C(=O)Cc1ccc(OC)cc1 (stereo partly specified) | -0.424
O=C1O[C@H](c2ccccc2)[C@H](c2ccccc2)N2[C@H]1[C@@H](C(=O)N1CCN(c3ncccn3)CC1)[C@]1(C(=O)Nc3ccc(C#CCCO)cc31)[C@H]2c1ccccc1OCCO | 0.965
COC(=O)[C@@]1(Cc2ccccc2)[C@H]2c3cc(C(=O)N4CCCC4)n(CCO)c3C[C@H]2CN1C(=O)c1ccccc1 | 1.15
COCCCNC(=O)[C@@]1(Cc2ccccc2I)c2ccccc2C(=O)N(Cc2ccccc2Cl)[C@H]1c1ccc(CO)cc1 | 1.13
